Data as given in PubChem BioAssay.
Potency and affinity values are given separately. Inconclusive results are not listed. Activity calls are given as the source filed them. Unless noted, how the calls were made is not given here.

What was measured:
[1] = PAX8 transcriptional activity inhibition in RMG-I – RMG-I cells, luciferase, cherry-pick, dose response (AID 687027;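 active means every replicate test run called active, with the signal dropping as expected and potency within twice the top valid dose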)
[2] = RMG-1 ovarian cancer cell viability loss – cherry-pick, dose response (AID 687029;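 active means signal drop whose fitted half-maximal concentration is at most twice the top valid dose, in every test run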;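 further: cells exposed to compound for 96 hours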)
[3] = IOSE-T80 viability loss, PAX8-independent line – cell-based, cherry-pick, selectivity assay for PAX8 inhibitor project, dose response (AID 687032;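 active means fitted half-maximal concentration for viability loss no higher than twice the top valid dose, in every repeat run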;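 further: cells exposed to compound for 96 h before reading; 0% = neutral control wells and -100% = 2 µM mitoxantrone kill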)
[4] = CMV-driven luciferase expression suppression in HEK293 – cell-based, luminescence, dry powder, counter-screen for Pax8 inhibitor project, dose response (AID 743020;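 active means signal-lowering compounds whose fitted half-maximal concentration is at or below twice the top tested dose in every run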;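 further: HEK293 cells stably expressing the CMV luciferase reporter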)
[5] = general cell-killing toxicity readout – plate reader, dry powder samples, cytotoxicity control for PAX8 inhibitor project, dose response (AID 743021)
[6] = IGROV1 cell killing – plate reader, dry powder samples, PAX8 inhibitor project, dose response (AID 743043);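 further: more negative means fewer viable cells or more cytotoxicity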
[7] = OVCAR-3 cell viability loss – plate reader, dry powder samples, PAX8 inhibitor project, dose response (AID 743044); settings: max activity: at 35 µM, hits give low values unless noted
[8] = toxicity toward immortalized ovarian surface epithelium – cell-based, plate reader, dry powder samples, cytotoxicity control for PAX8 inhibitor project, dose response (AID 743045);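 further: 0% = neutral control median and -100% = positive control median; more negative values mean more cell killing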
[9] = OVCAR8 cell viability loss – plate reader, dry powder samples, PAX8 project, dose response (AID 743197)
[10] = A2780 cell killing – plate reader, dry powder samples, cytotoxicity control, dose response (AID 743046);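 further: 0% = neutral control wells and -100% = cytotoxic reference compound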

Measured: max activity

C[C@H](O)C#Cc1ccc2c(c1)O[C@@H](CN(C)Cc1ccc(-c3ccccc3)cc1)[C@H](C)CN([C@@H](C)CO)S2(=O)=O
inactive: [1] | [2] | [3] | [4] | [5] | [6] | [7] -13.7% | [8] | [9]

CO[C@@H]1CN(C)C(=O)c2cc(NC(=O)c3ccccc3F)ccc2OC[C@@H](C)N(CC2CC2)C[C@@H]1C
inactive: [1] | [2] | [3] | [4] | [5] | [6] | [7] 9.58% [at 0.5 µM, hits give low values] | [8] | [10] | [9]

C[C@@H]1CCCCO[C@H](CN(C)C)[C@H](C)CN([C@@H](C)CO)C(=O)c2cc(NS(=O)(=O)c3ccc(Cl)cc3)ccc2O1
inactive: [1] | [2] | [3] | [4] | [6] | [7] 34.9% [at 0.26 µM, hits give low values] | [8] | [10] | [9]

O=C(C[C@H]1C[C@H]2c3cc(NS(=O)(=O)c4ccc(F)cc4)ccc3O[C@H]2[C@H](CO)O1)NCc1ccc(-c2ccccc2)cc1
inactive: [1] | [2] | [3] | [4] | [5] | [6] | [7] 10.6% [at 1 µM, hits give low values] | [8] | [10] | [9]

C[C@H](O)C#Cc1ccc([C@@H]2[C@@H](CO)N3CCCCN(S(=O)(=O)c4ccccc4)C[C@H]23)cc1
inactive: [1] | [2] | [3] | [4] | [5] | [6] | [7] 11.5% [at 0.26 µM, hits give low values] | [8] | [10] | [9]

O=C(Nc1ccc(C(F)(F)F)cc1)Nc1ccc2c(c1)[C@@H]1C[C@@H](CC(=O)N3CCc4ccccc4C3)O[C@H](CO)[C@@H]1O2
inactive: [1] | [2] | [3] | [4] | [5] | [6] | [7] 19.1% [at 2.1 µM, hits give low values] | [8] | [10] | [9]

COc1ccc(-c2cn(CC[C@H]3CC[C@@H](NC(=O)Cc4ccccn4)[C@H](CO)O3)nn2)cc1
inactive: [1] | [2] | [3] | [4] | [5] | [6] | [7] 35.1% [at 2.1 µM, hits give low values] | [8] | [9]

COc1ccc(-c2cn(CC[C@H]3CC[C@@H](NC(=O)Cc4ccccn4)[C@@H](CO)O3)nn2)cc1
inactive: [1] | [2] | [3] | [4] | [5] | [6] | [7] -22.3% [at 4.2 µM, hits give low values] | [8]

C[C@@H]1CCCCO[C@@H](CN(C)CC2CCCCC2)[C@H](C)CN([C@H](C)CO)C(=O)c2cc(NC(=O)Nc3ccccc3)ccc2O1
inactive: [1] | [2] | [3] | [4] | [5] | [6] | [7] -37.2% [at 4.2 µM, hits give low values] | [8] | [9]

O=C(C[C@H]1C[C@@H]2c3cc(NC(=O)C4CCOCC4)ccc3O[C@@H]2[C@@H](CO)O1)NCc1ccc(Oc2ccccc2)cc1
inactive: [1] | [2] | [3] | [4] | [6] | [7] -14.4% [at 4.2 µM, hits give low values] | [8] | [10] | [9]

COc1ccccc1NC(=O)N1CCCCN2[C@H](CO)[C@H](c3ccc(-c4ccc(C)cc4)cc3)[C@H]2C1
inactive: [1] | [2] | [3] | [4] | [5] | [6] | [7] 15.5% [at 1 µM, hits give low values] | [8] | [10] | [9]

COc1ccc(-c2cn(CC[C@H]3CC[C@H](NC(=O)Cc4ccccn4)[C@@H](CO)O3)nn2)cc1
inactive: [1] | [2] | [3] | [4] | [5] | [6] | [7] -17.4% | [8] | [10] | [9]

CN(C)C(=O)c1cccc(-c2ccccc2[C@@H]2[C@@H](C#N)N(C(=O)C3CC3)[C@H]2CO)c1
inactive: [1] | [2] | [3] | [4] | [5] | [6] | [7] 12.7% [at 0.26 µM, hits give low values] | [8] | [10] | [9]

COc1ccc(NC(=O)N2CCCCN3[C@@H](CO)[C@@H](c4ccc(C5=CCCC5)cc4)[C@@H]3C2)cc1
inactive: [1] | [2] | [3] | [4] | [5] | [6] | [8]

O=C(Cc1ccccn1)N[C@H]1CC[C@H](CCn2cc(-c3ccccc3)nn2)O[C@@H]1CO
inactive: [1] | [2] | [3] | [4] | [5] | [6] | [7] -16.8% [at 16 µM, hits give low values] | [8] | [10] | [9]

O=C(c1cccs1)N1C[C@H](O)[C@@H](n2cc(C3CC3)nn2)C[C@@H]1c1ccccc1
inactive: [1] | [2] | [3] | [4] | [5]

O=C(C[C@@H]1C[C@@H]2c3cc(NC(=O)Nc4ccccc4F)ccc3O[C@@H]2[C@H](CO)O1)NCc1ccc(Oc2ccccc2)cc1
inactive: [1] | [2] | [3] | [4] | [5] | [6] | [7] 14% [at 0.5 µM, hits give low values] | [8] | [10] | [9]

COc1ccc(-c2ccc3c(c2)[C@H]2[C@H](CCN2C(=O)Cc2cccnc2)[C@H](CO)N3C)cc1
inactive: [1] | [2] | [3] | [4] | [5] | [6] | [7] 35.5% [at 0.26 µM, hits give low values] | [8] | [10]

O=C(Cc1ccccn1)NCC[C@@H]1CC[C@H](NC(=O)Nc2ccc(C(F)(F)F)cc2)[C@@H](CO)O1
inactive: [1] | [2] | [3] | [4] | [5] | [6] | [7] -10.6% [at 16 µM, hits give low values] | [8] | [10] | [9]

C[C@@H]1CN([C@H](C)CO)C(=O)c2cc(NC(=O)Cc3ccccc3)ccc2O[C@@H](C)CCCCO[C@H]1CN(C)Cc1ccc(Cl)c(Cl)c1
inactive: [1] | [2] | [3] | [4] | [5] | [6] | [8] | [10]
